PubChem BioAssay (NCI)
About 83,000 compounds went through this panel and 20% of them were active in at least one assay; those are over-represented in the sample as a whole.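 Results are percent growth after 48 hours of single-concentration exposure. 100 means growth as in untreated cells, lower positive values show inhibition; negative values down to -100 show cell death.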 A number with no mark means an inactive call. Activity calls are given as the source filed them. How the source made its calls: active means growth percent below 10; inactive means the rest.

Each compound was assayed on RXF 393 renal (assay: NCI-60 one-dose screen, 48 h (100 = growth as untreated, 0 = no growth, -100 = all killed)). Details: 10 µM unless noted.

SMILES	growth
O=C1c2cccc3cccc(c23)C(=O)N1N1C(=O)c2cccc3c(N4CCOCC4)ccc(c23)C1=O	93.4%
CCO/C=N/C1=C(C#N)C(c2ccc(OC)cc2)c2sc3c(F)cccc3c2O1 (stereo not given)	3.81% (active)
Cc1ccc(CNc2ccc(Cl)cc2NCc2ccc(C)c(O)c2)cc1O	21.2%
O=C(c1ccc(-c2nc(CSc3nc4ccccc4s3)no2)cc1)N1CCSCC1	110%
C/C(=C(/c1ccc(Cl)cc1)c1ccc(OCCN2CCCC2)cc1)c1ccc(Cl)cc1	72%
CC[C@]12C=CCN3CC[C@@]4(c5cc(NC(=O)CCC(=O)OCc6cn(Cc7ccc(F)cc7)nn6)c(OC)cc5N(C)[C@H]4[C@@](O)(C(=O)OC)[C@@H]1OC(C)=O)[C@@H]32	103%
C=C(C)[C@@H]1CC[C@]2(C(=O)O)CC[C@]3(C)[C@H](CC[C@@H]4[C@@]5(C)C[C@@H](Cc6cn(CCO[C@@H]7O[C@H](COC(C)=O)[C@H](OC(C)=O)[C@H](OC(C)=O)[C@H]7OC(C)=O)nn6)[C@H](O)C(C)(C)[C@@H]5CC[C@]43C)[C@@H]12	77.5%
C=CCn1c(SCC(=O)Nc2ccc(C(=O)/C=C/c3ccc(Cl)cc3)cc2)nnc1-c1cc(-c2ccc(S(N)(=O)=O)cc2)nc2ccccc12	80.2%
CCOC(=O)C1=NN(c2ccccc2)C(=O)/C1=C\N1C(=O)CC(=O)NC1=S	117%
CC12CCC3c4ccccc4CCC3(CO1)C2 (stereo not given)	93.4%
O=C1CC(N2C(=O)/C(=C/C(Cl)=C\c3ccc([N+](=O)[O-])cc3)SC2=S)C(=O)N1c1ccc(Cl)cc1 (stereo not given)	-64.1% (active)
CC1(C)c2[nH]c3ccccc3c2C[C@]2(C)[C@H]3CC=C4[C@@H]5C[C@@](C)(C(N)=O)CC[C@]5(C)CC[C@@]4(C)[C@]3(C)CC[C@@H]12	77.4%
CCCCCOc1ccc(C(=O)/C(Br)=C/C(=O)O)cc1	95.2%
CC(C)N1CCN(Cc2ccc3c(NNC(=O)c4ccccc4)nc4cc(F)ccc4n23)CC1	37.7%
N#Cc1cccc(NC(=O)c2oc3ccccc3c2-c2cnn(-c3ccccc3)c2)c1	75.7% [50 µM]
Cc1cccc(N2CCN(CC(O)COc3ccc(Cl)cc3)CC2)c1 (stereo not given)	107%
CCOC(=O)c1c(C)nc2c(c1N)CC(=O)N2Cc1cc(F)cc(Cl)c1	92.4%
C[C@@H]1CCC[C@H]1CC(N)C(=O)O (stereo not given in full)	117%
O=CC1(C2(C=O)c3ccccc3-c3ccccc32)c2ccccc2-c2ccccc21	-61.4% (active)
O=C1Nc2ccc(I)cc2C1=O	91.4%

SMILES	growth
CN1CCN(c2ccc(NC(=O)c3nc4ccc5[nH]ncc5c4c4c3CCCC4)cc2C(F)(F)F)CC1	72.3%
CN(C)C1CCN(Cc2ccc(NC(=O)c3cncc(C#Cc4cnc(N)c5ncccc45)c3)cc2C(F)(F)F)CC1	19.4%
COc1ccc(C/C(C)=C(/c2ccc(OCCN3CCCCC3)cc2)c2ccc(OC(=O)NCc3ccccc3)cc2)cc1	-91.4% (active)
COc1ccccc1NC(=O)Cn1cc(CN2CCN(c3ccnc4cc(Cl)ccc34)CC2)nn1	85.8%
N=C(N)c1ccc(-c2ccc(-c3ccc(F)cc3)o2)o1	39.6%
CN1C(=O)/C(=C/c2ccc(C(=O)Nc3ncc(Cc4ccc(Cl)cc4)s3)cc2)SC1=S	48.3%
CCCCCC(=O)OCC(=O)O[C@@H]1C[C@]2(C(C)C)O[C@@]1(C)[C@@H]1CC[C@@H](C)[C@H]1[C@@H]2OC(=O)/C=C/c1ccccc1	-2.83% (active)
CC(=O)N(N=Nc1ccccc1)c1cccc2ccccc12	89.6%
COc1ccc(/C=C2\C(=O)N=C3N2NC(c2cc(Br)ccc2O)C=C(C)N3c2ccccc2)cc1 (stereo not given)	97.7%
CC(C)(C)[Si](C)(C)O[C@H]1C(=O)C=CN2CC=C[C@@H]12	109% [100 µM]
C=C1C(=O)O[C@H]2[C@H]1CC/C(COC(=O)CSCCSCC(=O)OC/C1=C/CC[C@@]3(C)O[C@H]3[C@H]3OC(=O)C(=C)[C@@H]3CC1)=C\CC[C@@]1(C)O[C@@H]21	-85.1% (active)
Brc1ccc2[nH]cc(-c3nonc3-c3c[nH]c4ccccc34)c2c1	77.6%
COc1cccc(NC(=O)Cn2cc(CN3CCN(c4ccnc5cc(Cl)ccc45)CC3)nn2)c1	95%
CCOc1ccc(NC(=O)CSc2oc(-c3ccccc3)nc2S(=O)(=O)c2ccc(F)cc2)cc1	77.6%
O=C1Nc2ccc(Br)cc2/C1=N/c1n[nH]c(=S)s1	109%
COc1ccc(C(=O)C2C(c3ccc(OC)cc3)CN(C)C23C(=O)Nc2ccccc23)cc1 (stereo not given)	80.8%
Cc1noc(C)c1C(=O)OCc1coc2ccccc2c1=O	76.5%
C[C@]12CC[C@@H]3c4ccc(O)c([N+](=O)[O-])c4CC[C@H]3[C@@H]1CCC2=O	97%
COc1cccc([C@H]2c3[nH]c4ccccc4c3C[C@H]3C(=O)N(CCCCCCC(=O)NO)CC(=O)N23)c1	75%
CO/N=C(/C)c1ccc(NC(=O)CSc2nnc(-c3ccncc3)n2-c2ccccc2)cc1	4.02% (active)
